Hit rate of the full screen: of about 5,500 compounds, about 2,000 (36%) were called active. Inconclusive results (about 18%) are left out. Rule as the data show it: active = normalized growth mostly below about 0.91 (no sharp cut-off); inconclusive = no clear call, values can overlap the other calls; inactive = mostly above about 0.92. The list shows a part of the results.
Assay: chemical genetic growth profiling, strain panel (AID 1159580);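 also: tested at 20 µM; growth read once vehicle control cultures reached saturation at 30 °C; 1 = growth at the plate median or of vehicle wells; lower values mean less growth of the strain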
Conditions: growth OD

Measured: normalized growth

CCN(CC)C(=O)c1cccc(C)c1
inactive: S. cerevisiae deletion strains, locus YKL009W, strain mrt4, active compounds read low 0.956 | S. cerevisiae deletion strains, locus YKL068W, active compounds read low 0.989 | S. cerevisiae deletion strains, locus YKL085W, strain MDH1 (second series), active compounds read low 1 | S. cerevisiae deletion strains, locus YKL085W, strain MDH1, active compounds read low 1 | S. cerevisiae deletion strains, locus YKL160W, strain elf1, active compounds read low 1.02 | S. cerevisiae deletion strains, locus YKL190W, strain CNB1, active compounds read low 0.988 | S. cerevisiae deletion strains, locus YKR001C, strain vps1, active compounds read low 1.01 | S. cerevisiae deletion strains, locus YKR026C, strain gcn3, active compounds read low 1.04 | S. cerevisiae deletion strains, locus YKR091W, strain srl3, active compounds read low 1.03 | S. cerevisiae deletion strains, locus YLL001W, strain dnm1, active compounds read low 1.03 | S. cerevisiae deletion strains, locus YLL026W, active compounds read low 1.04 | S. cerevisiae deletion strains, locus YLL041C, strain sdh2, active compounds read low 1.03 | S. cerevisiae deletion strains, locus YLR027C, strain aat2, active compounds read low 1.02 | S. cerevisiae deletion strains, locus YLR039C, strain RIC1, active compounds read low 1.06 | S. cerevisiae deletion strains, locus YLR058C, strain SHM2, active compounds read low 1 | S. cerevisiae deletion strains, locus YLR102C, strain apc9, active compounds read low 0.999 | S. cerevisiae deletion strains, locus YLR113W, strain HOG1, active compounds read low 0.975 | S. cerevisiae deletion strains, locus YLR221C, strain rsa3, active compounds read low 1.02 | S. cerevisiae deletion strains, locus YLR258W, strain gsy2, active compounds read low 1.04 | S. cerevisiae deletion strains, locus YLR262C, strain YPT6 (second series), active compounds read low 1.03 | S. cerevisiae deletion strains, locus YLR262C, strain YPT6, active compounds read low 1.02 | S. cerevisiae deletion strains, locus YLR268W, strain sec22, active compounds read low 0.978 | S. cerevisiae deletion strains, locus YLR320W, strain mms22, active compounds read low 1.04 | S. cerevisiae deletion strains, locus YLR330W, strain CHS5, active compounds read low 0.993 | S. cerevisiae deletion strains, locus YLR342W, strain FKS1 (second series), active compounds read low 0.987 | S. cerevisiae deletion strains, locus YLR342W, strain FKS1, active compounds read low 1.01 | S. cerevisiae deletion strains, locus YLR357W, strain rsc2, active compounds read low 1.09 | S. cerevisiae deletion strains, locus YLR370C, strain arc18, active compounds read low 1.03 | S. cerevisiae deletion strains, locus YLR371W, strain rom2, active compounds read low 0.982 | S. cerevisiae deletion strains, locus YLR384C, strain iki3, active compounds read low 1.06 | S. cerevisiae deletion strains, locus YLR418C, strain cdc73, active compounds read low 1.05 | S. cerevisiae deletion strains, locus YML016C, strain PPZ1, active compounds read low 1.01 | S. cerevisiae deletion strains, locus YML032C, strain rad52, active compounds read low 0.995 | S. cerevisiae deletion strains, locus YML120C, strain ndi1, active compounds read low 1.02 | S. cerevisiae deletion strains, locus YML124C, strain tub3, active compounds read low 0.998 | S. cerevisiae deletion strains, locus YMR058W, strain fet3, active compounds read low 1.04 | S. cerevisiae deletion strains, locus YMR078C, strain ctf18, active compounds read low 0.994 | S. cerevisiae deletion strains, locus YMR125W, strain sto1, active compounds read low 1.03 | S. cerevisiae deletion strains, locus YMR129W, active compounds read low 1.03 | S. cerevisiae deletion strains, locus YMR205C, strain PFK2, active compounds read low 1.06 | S. cerevisiae deletion strains, locus YMR223W, strain ubp8, active compounds read low 1 | S. cerevisiae deletion strains, locus YMR231W, strain pep5, active compounds read low 1.03 | S. cerevisiae deletion strains, locus YMR263W, strain SAP30, active compounds read low 0.999 | S. cerevisiae deletion strains, locus YMR307W, strain GAS1, active compounds read low 1.02 | S. cerevisiae deletion strains, locus YNL067W, strain RPL9B, active compounds read low 1 | S. cerevisiae deletion strains, locus YNL071W, strain lat1, active compounds read low 1.02 | S. cerevisiae deletion strains, locus YNL128W, strain TEP1, active compounds read low 1 | S. cerevisiae deletion strains, locus YNL153C, strain GIM3, active compounds read low 0.999 | S. cerevisiae deletion strains, locus YNL183C, strain NPR1, active compounds read low 0.924 | S. cerevisiae deletion strains, locus YNL209W, strain ssb2, active compounds read low 1.02 | S. cerevisiae deletion strains, locus YNL233W, strain BNI4, active compounds read low 1.01 | S. cerevisiae deletion strains, locus YNL248C, strain rpa49, active compounds read low 1.02 | S. cerevisiae deletion strains, locus YNL250W, strain rad50, active compounds read low 0.994 | S. cerevisiae deletion strains, locus YNL271C, strain bni1, active compounds read low 1 | S. cerevisiae deletion strains, locus YNL298W, strain CLA4, active compounds read low 0.987 | S. cerevisiae deletion strains, locus YNL307C, strain MCK1, active compounds read low 1.01 | S. cerevisiae deletion strains, locus YNL322C, strain KRE1 (second series), active compounds read low 1.03 | S. cerevisiae deletion strains, locus YNL322C, strain KRE1, active compounds read low 1 | S. cerevisiae deletion strains, locus YNR049C, strain mso1, active compounds read low 1.03 | S. cerevisiae deletion strains, locus YNR052C, strain pop2, active compounds read low 0.987 | S. cerevisiae deletion strains, locus YOL006C, strain TOP1, active compounds read low 1.03 | S. cerevisiae deletion strains, locus YOL012C, strain htz1 0.893 | S. cerevisiae deletion strains, locus YOL147C, strain pex11, active compounds read low 0.998 | S. cerevisiae deletion strains, locus YOR001W, strain rrp6, active compounds read low 1.04 | S. cerevisiae deletion strains, locus YOR061W, strain CKA2, active compounds read low 1 | S. cerevisiae deletion strains, locus YOR069W, strain VPS5, active compounds read low 1.01 | S. cerevisiae deletion strains, locus YOR070C, strain gyp1, active compounds read low 1.02 | S. cerevisiae deletion strains, locus YOR080W, strain dia2, active compounds read low 1.04 | S. cerevisiae deletion strains, locus YOR083W, strain WHI5, active compounds read low 1.01 | S. cerevisiae deletion strains, locus YOR106W, strain vam3, active compounds read low 0.998 | S. cerevisiae deletion strains, locus YOR136W, strain idh2, active compounds read low 0.999 | S. cerevisiae deletion strains, locus YOR144C, strain elg1, active compounds read low 0.993 | S. cerevisiae deletion strains, locus YOR184W, strain ser1, active compounds read low 0.978 | S. cerevisiae deletion strains, locus YOR231W, strain MKK1, active compounds read low 0.971 | S. cerevisiae deletion strains, locus YOR265W, strain rbl2, active compounds read low 1.03 | S. cerevisiae deletion strains, locus YOR270C, strain vph1, active compounds read low 1.08 | S. cerevisiae deletion strains, locus YOR290C, strain snf2, active compounds read low 1.01 | S. cerevisiae deletion strains, locus YOR316C, strain cot1, active compounds read low 0.995 | S. cerevisiae deletion strains, locus YPL051W, strain arl3, active compounds read low 1.02 | S. cerevisiae deletion strains, locus YPL055C, strain LGE1, active compounds read low 0.951 | S. cerevisiae deletion strains, locus YPL078C, strain atp4, active compounds read low 1.03 | S. cerevisiae deletion strains, locus YPL106C, strain sse1, active compounds read low 1.11 | S. cerevisiae deletion strains, locus YPL240C, strain hsp82, active compounds read low 1.02 | S. cerevisiae deletion strains, locus YPL241C, strain CIN2, active compounds read low 0.991 | S. cerevisiae deletion strains, locus YPL256C, strain CLN2, active compounds read low 0.983 | S. cerevisiae deletion strains, locus YPR119W, strain clb2, active compounds read low 1 | S. cerevisiae deletion strains, locus YPR141C, strain kar3, active compounds read low 1 | S. cerevisiae deletion strains, locus YPR163C, strain tif3, active compounds read low 0.996 | S. cerevisiae deletion strains, locus YPR167C, strain met16, active compounds read low 0.999 | S. cerevisiae deletion strains, strain wtn01, active compounds read low 0.988 | S. cerevisiae strains, strain wild type, active compounds read low 1
